What was measured:
Type in all cases: functional
Plasmodium falciparum [1] = test: GSK_TCMDC: Inhibition of Plasmodium falciparum 3D7 in whole red blood cells, using parasite LDH activity as an index of growth. Test compounds present at 2uM
Plasmodium falciparum [2] = test: GSK_TCMDC: Inhibition of Plasmodium falciparum Dd2 in whole red blood cells, using parasite LDH activity as an index of growth. Test compounds present at 2uM
HepG2 = test: GSK_TCMDC: Percent inhibition of human HepG2 cell line. Test compounds present at 10uM.

SMILES | Inhibition (Plasmodium falciparum [1]) [%] | Inhibition (Plasmodium falciparum [2]) [%] | Inhibition (HepG2) [%]
Cl.c1ccc2c(C3CCN(CCCCOc4ccc5c(c4)CCN(C4CCC4)CC5)CC3)c[nH]c2c1 | 100 | 100 | 80
COCCCNC(=O)c1ccc(O)c(-c2cc(Cl)cc(Cl)c2)c1 | 94 | 34 | 22
COc1cc2c(Nc3ccc(NC(=O)c4ccccc4)cc3)ncnc2cc1OCCCN1CCOCC1 | 99 | 93 | 14
Cc1cnc(CN(Cc2ccc(-c3ccc(CNCCc4ccc(S(C)(=O)=O)cc4)cn3)cc2)C(=O)c2nn(-c3ccccc3)nc2C)cn1.O=C(O)C(F)(F)F | 84 | 21 | 11
O=C(c1cc(OC(F)(F)F)ccc1O)N1CCN(c2ccccc2)CC1 | 88 | 1 | 0
CCCCc1ccc2ncc(C(=O)OCC)c(O)c2c1 | 95 | 96 | 3
COc1ccc(Cn2cncc2CN(CCC(C)C)C(=O)c2ccc(Cl)nc2Cl)cc1.O=C(O)C(F)(F)F | 87 | 61 | 19
CCOC(=O)c1cnc2c(OC)cc(OC)c(Cl)c2c1Nc1ccccc1 | 99 | 100 | 13
CC(C)c1ccc(NC(=O)N2CCc3ccc(OCCN(C(C)C)C(C)C)cc32)c(Br)c1.O=C(O)C(F)(F)F | 86 | 5 | 6
CCOc1cc(Cc2cnc(N)nc2N)cc(OCC)c1OCC | 97 | 0 | 0
COCCOc1nc(N)nc2ncc(Cc3cc(OC)ccc3OC)c(C)c12 | 96 | 0 | 61
CC(=O)Nc1ncc(C(=O)Nc2cccc(-c3ccc(-c4nc5cc(C(F)(F)F)ccc5[nH]4)s3)c2)s1 | 100 | 99 | 90
CSc1nc2nc(C)c(Cc3cccc(C(F)(F)F)c3)c(C)n2n1 | 98 | 95 | 4
Cc1[nH]c(C)c(-c2ccc(-c3cccc(Cl)c3)nc2)c(=O)c1Cl | 97 | 97 | 15
CC1CC(C)CN(S(=O)(=O)c2cc(C(=O)Nc3cccc([N+](=O)[O-])c3)ccc2Br)C1 (stereo not drawn) | 100 | 68 | 1
CN(C)c1cc2c(Nc3ccc4nc(Cc5ccccc5)[nH]c4c3)ncnc2cn1 [GW301888X] | 85 | 29 | 11
CCCN(CCC)C(C)CCC(C)Nc1c2ccc(Cl)cc2nc2ccc(OC)cc12.Cl (stereo not drawn) | 100 | 99 | 41
CC1CCCN(Cc2cc(Cl)cc(Cl)c2O)C1 (stereo not drawn) | 89 | 77 | 22
CSC1=NC(=Nc2c(C)cccc2C)C2(CCCCC2)N1c1ccccc1Cl | 95 | 57 | 22
CC(C)CCNCC(O)Cn1c2ccc(Cl)cc2c2cc(Cl)ccc21 (stereo not drawn) | 99 | 99 | 36
CN1CCN(Cc2ccc(-c3ccc4c(Nc5cc(O)c(F)cc5Cl)ccnc4c3)o2)CC1 | 100 | 99 | 27

SMILES | Inhibition (Plasmodium falciparum [1]) [%] | Inhibition (Plasmodium falciparum [2]) [%] | Inhibition (HepG2) [%]
CN(C)c1ccc(C2(c3ccccc3)N=C(N)N(CCCc3ccccc3)C2=O)cc1.O=C(O)C(F)(F)F (stereo not drawn) | 99 | 97 | 4
Cc1cc(=NN=Cc2ccccc2Cl)c2cccc(C)c2[nH]1 | 97 | 98 | 10
CN(C)Cc1ccc(-c2cccc(NC(=O)c3cccc(Cl)c3)c2)cc1.O=C(O)C(F)(F)F | 96 | 12 | 18
Cc1noc(C)c1-c1cccc(CNCc2ccc(-c3ccc(-c4nc5cc(C(F)(F)F)ccc5[nH]4)cc3)cc2)c1.O=C(O)C(F)(F)F | 100 | 97 | 35
O=C(Nc1ccc(CN2CCOCC2)cc1)c1ccc(-c2cc(Cl)ccc2Cl)o1 | 100 | 13 | 5
O=C(NC1CCCCC1)N(Cc1ccc(-c2cccc(CNC3CCCC3)c2)cc1)C1CCN(Cc2ccccc2)CC1.O=C(O)C(F)(F)F | 95 | 59 | 52
COc1cc2ncnc(Nc3ccc(Br)c(Cl)c3)c2cc1OC.Cl | 100 | 15 | 22
CCN(CC)CCN(Cc1ccc(-c2ccc(C(F)(F)F)cc2)cc1)C(=O)Cn1c(CCc2cccc(F)c2F)nc(=O)c2cccnc21.O=C(O)C(O)C(O)C(=O)O | 100 | 89 | 75
Cc1ccc(C(=O)Nc2ccc(C)c(OC3CCN(CCC(C)C)C3)c2)cc1.O=C(O)C(F)(F)F (stereo not drawn) | 99 | 53 | 6
O=C(O)C(F)(F)F.O=S(=O)(NCCN1CCCC1)c1cccc(-c2cccc(CNCCc3cccs3)c2)c1 | 100 | 45 | 30
COc1ccc(Nc2nccc(-c3ccc4c(-c5ccsc5)cnc(N)c4c3)n2)cc1 | 100 | 98 | 38
COc1ccc(N2CCN(CCCCNC(=O)c3ccc(NC(=O)c4ccc(Cl)c(Cl)c4)cc3)CC2)c(OC)c1 | 100 | 98 | 23
COc1cc(Cc2cnc(N)nc2N)cc(OCCCCCCN2C(=O)c3ccccc3C2=O)c1OC | 95 | 3 | 15
Cl.O=C(/C=C/c1ccc(F)cc1)NC1CCC(CCN2CCc3ccc(-n4cccn4)cc3CC2)CC1 (stereo not drawn) | 89 | 16 | 23
COc1ccccc1C1CCN(CCN2CCC(NC(=O)c3ccc(-c4ccc(C#N)cc4)cc3)CC2)CC1 | 99 | 42 | 31
Cc1cc(NCCC(=O)Nc2ccccc2)nc(NCC2CCCCC2)n1.O=C(O)C(F)(F)F | 100 | 62 | 14
CC(C)(C)c1ccc2[nH]c(-c3ccc(/C=C/C(=O)NC4CCN(Cc5ccccc5)CC4)cc3)nc2c1 | 100 | 96 | 45
COc1cccc(NC(=O)COc2ccc(C(=O)Nc3nc4ccccc4[nH]3)cc2)c1 | 99 | 29 | 19
FC(F)(F)c1ccc(-c2cncc(-c3ccc(C(F)(F)F)cc3)n2)cc1 | 98 | 97 | 9
COc1ccc(-c2cc(-c3ccc(S(C)(=O)=O)cc3)cnc2N)cn1 | 94 | 99 | 5
COc1cccc2cc(C(=O)N[C@@H](CC(C)C)C(=O)N[C@H](C=NNC(=O)OC(C)(C)C)Cc3ccccc3)oc12 | 99 | 88 | 11

SMILES | Inhibition (Plasmodium falciparum [1]) [%] | Inhibition (Plasmodium falciparum [2]) [%] | Inhibition (HepG2) [%]
CCCn1c(Sc2ccc(C#N)c([N+](=O)[O-])c2)nnc1-c1ccc(Cl)cc1 | 96 | 95 | 12
Cc1ccc(NC(=O)c2ccc(C(=O)NC3CCN(CC4CCCCC4)CC3)cc2)cc1.O=C(O)C(F)(F)F | 93 | 0 | 36
CN(Cc1cccc(C#N)c1)C1CCN(c2cc(NC(=O)c3cccc(F)c3)ccn2)CC1.O=C(O)C(F)(F)F | 98 | 15 | 0
COc1ccc2nccc(N3CCC(CCNCc4cc5c(cn4)OCCO5)CC3)c2c1.Cl | 100 | 99 | 26
Cc1cc(-c2ccc3c(c2)CCN(CCC2CCC(NC(=O)/C=C/c4ccc(F)cc4)CC2)CC3)on1.Cl (stereo not drawn) | 98 | 47 | 29
O=C(/C=C/c1ccc(Cl)c(Cl)c1)NC1CCC(CN2CCC(c3nc4cc(O)ccc4[nH]3)CC2)CC1 (stereo not drawn) | 100 | 84 | 41
CCCN(CCC)CCCNc1ccc(C(=O)Nc2ccc(C(C)C)cc2)cc1[N+](=O)[O-] | 98 | 38 | 17
COc1ccc(CNCCc2cccs2)cc1-c1cccc(S(=O)(=O)NCCN2CCCC2)c1.O=C(O)C(F)(F)F | 98 | 41 | 56
O=[N+]([O-])c1cccc(-c2nc(-c3ccc(Br)cc3)[nH]c2-c2ccc(Br)cc2)c1 | 99 | 44 | 6
O=C(Nc1ccc(-c2ccccc2)s1)N[C@H]1CCN(Cc2ccc(OCCCN3CCCCC3)cc2)C1 | 100 | 40 | 5
COc1ccc2nc(NC(N)=NC(=O)Nc3ccccc3)nc(C)c2c1 | 90 | 15 | 3
COc1ccccc1C(=O)Nc1ccc(Nc2nc(C)cc(N3CCOCC3)n2)cc1 | 98 | 22 | 28
COc1ccc(-c2cnc3ccc(NCCCO)nn23)cc1OC | 98 | 90 | 9
CCCCCCn1c(Sc2ccc(C#N)c([N+](=O)[O-])c2)nnc1-c1ccccc1 | 97 | 41 | 23
Cc1ccc(NC(=O)Nc2ccc(Br)cc2)cc1OCCN(C)C | 84 | 15 | 13
N[C@@H](Cc1ccc(O)cc1)C(=O)NC(c1ccccc1)c1c(O)ccc2ccccc12.O=C(O)C(F)(F)F (stereo partly drawn) | 95 | 95 | 6
COc1ccc2nccc([C@@H](O)CN3CCC(NCc4ccc5c(c4)nnn5C(C)C)CC3)c2c1.O=C(O)C(=O)O | 100 | 40 | 15
Cc1ccc(F)cc1S(=O)(=O)Nc1cccc(CCN2CCC(N3CCCCC3)CC2)c1 | 96 | 9 | 15
CC(C)(C)OC(=O)N[C@@H](Cc1ccccc1)C(=O)Nc1cccc(-c2cccc(NC(=O)[C@H](Cc3ccccc3)NC(=O)OC(C)(C)C)c2)c1 | 100 | 97 | 10

— ChEMBL document CHEMBL1157539, “Thousands of chemical starting points for antimalarial lead identification” (Nature, 2010)
